# Screening results deposited in PubChem BioAssay by several laboratories.
# SENP6 inh: inhibitors of human SENP6 protease; 1.8% of 330,000 active; Q9GZR1; Recombinant SENP6 catalytic domain, aminoluciferin luminescence; AID 2599; inhibition, % at 10 µM;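 active means inhibition above about 50% at the single tested dose, limit read from the data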;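 further: plate controls were DMSO wells with enzyme for no effect and DMSO wells lacking enzyme for full effect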
# SENP7 inh: SENP7 protease inhibition. Q9BQF6. recombinant SENP7, Z-RLRGG-aminoluciferin luminescence, 40 min. inhibition, % at 5 µM. 1.5% of 330,000 active. AID 434973;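 active means inhibition above about 50% at the single test dose, limit read from the data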;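 further: plate controls were DMSO with enzyme for no effect and no enzyme buffer wells for full effect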
# Target sequence (Q9BQF6 706-1050 limits assumed): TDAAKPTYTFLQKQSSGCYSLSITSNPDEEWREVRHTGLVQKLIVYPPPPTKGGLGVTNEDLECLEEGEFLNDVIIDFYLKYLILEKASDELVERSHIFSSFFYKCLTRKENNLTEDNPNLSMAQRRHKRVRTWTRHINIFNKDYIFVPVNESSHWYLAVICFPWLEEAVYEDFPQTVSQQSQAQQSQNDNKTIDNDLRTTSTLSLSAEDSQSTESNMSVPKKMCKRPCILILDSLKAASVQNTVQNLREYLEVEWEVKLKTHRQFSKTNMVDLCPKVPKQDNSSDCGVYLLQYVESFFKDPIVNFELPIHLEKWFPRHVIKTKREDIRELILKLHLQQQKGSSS
# SENP8 block-1: inhibitors of human SENP8 protease; purified SENP8, Z-RLRGG-aminoluciferin cleavage, luminescence; 1.2% of 330,000 active; AID 2540; inhibition, % at 10 µM; Q96LD8; in the data active means inhibition above about 50%
# Target sequence (Q96LD8 whole entry, looked up): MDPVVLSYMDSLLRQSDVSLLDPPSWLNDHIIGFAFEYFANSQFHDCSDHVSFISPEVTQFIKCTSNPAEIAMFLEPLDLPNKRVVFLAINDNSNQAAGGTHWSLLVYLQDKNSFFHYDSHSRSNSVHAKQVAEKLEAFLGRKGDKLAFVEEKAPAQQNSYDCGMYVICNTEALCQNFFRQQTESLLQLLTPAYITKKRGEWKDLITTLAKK
# HSP90 refold inh: blocks HSP90-mediated luciferase refolding in reticulocyte lysate; AID 1789; Rabbit reticulocyte lysate, luciferase refolding luminescence, 3 h; 0.91% of 290,000 active; inhibition, % at 5.6 µM;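 active means inhibition above the screen-wide mean plus 3 SD, computed separately per campaign, cut at about 16% in these data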;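 further: 0% = DMSO wells and 100% = 60 µM geldanamycin wells; inhibitors lower the luminescence because luciferase stays unfolded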
# SENP8 block-2: inhibitors of human SENP8 protease; Q96LD8; recombinant SENP8, Nedd8 substrate fluorescence; inhibition, % at 20 µM; 0.64% of 360,000 active; AID 602440; in the data active means inhibition mostly above about 40%, no sharp cut-off; inactive means mostly below about 27%
# HSP90 inh confirm: HSP90 inhibition, confirmation assay. shares compounds with HSP90 refold inh. rabbit reticulocyte lysate, luciferase refolding luminescence, 3 h. inhibition, % at 5.9 µM. 64% of 2,300 active. AID 1846; in the data active means inhibition above about 18%;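 further: 0% = vehicle wells and 100% = reference inhibitor wells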
# luciferase ctr: blocks native firefly luciferase in HSP90 counter-screen | AID 1847 | purified native firefly luciferase, luminescence | shares compounds with HSP90 refold inh | 48% of 2,300 active | inhibition, % at 5.9 µM;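 active means inhibition above the mean inhibition of all tested sample wells plus 3 SD, cut at about 10% in these data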;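 further: 0% = DMSO with luciferase and 100% = wells lacking luciferase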
# Numbers without * were called inactive; . = not tested or not shown. Shown are actives, neighbours in structure and some others; about 2.7% of the full set was active somewhere.
SMILES,SENP6 inh,SENP7 inh,SENP8 block-1,HSP90 refold inh,SENP8 block-2,HSP90 inh confirm,luciferase ctr
O=C(CN1C(=O)NC2(CCCC2)C1=O)Nc1ccc(OC(F)(F)F)cc1,-18.9,2.9,-2.6,-0.9,-3.8,.,.
COc1ccc(OCc2cccc(C(=O)Nc3cc(C)on3)c2)cc1,18.3,-1.7,16.3,40.3*,14.1,65.4*,58.5*
CCOC(=O)CSc1ccc(-c2nc3cc(C)c(C)cc3[nH]2)cn1,-23.2,-16.8,-10.2,1.5,-356.1,.,.
CCCOc1ccc(C2Nc3cccc4cccc(c34)N2)cc1,5.4,1.9,3.5,38.9*,6.7,18.4*,-17.2
COc1ccc(-c2cn(CCC(=O)O)c(-c3ccc(Cl)nc3)n2)cc1,-5.4,13.7,-17.5,.,-71.9,.,.
O=C1C2CCCN2C(=S)N1c1ccccc1 (stereo not drawn),-7.6,-0.4,0.3,49.5*,15.0,-8.1,-14.1
C[C@@H]1CCCCO[C@@H](CN(C)S(=O)(=O)c2ccc(F)cc2)[C@@H](C)CN([C@H](C)CO)C(=O)c2cc(NC(=O)c3ccccc3)ccc2O1,.,.,.,.,15.9,.,.
CN1/C(=C/C=C(C#N)C#N)C=Cc2ccccc21,-14.6,11.1,-1.2,3.1,22.3,.,.
Cc1[nH]n(-c2ccccc2)c(=O)c1C(c1ccc(O)c([N+](=O)[O-])c1)c1c(C)[nH]n(-c2ccccc2)c1=O,50.6*,40.4,15.1,25.5*,79.6*,-2.8,-2.6
Cc1cc(N=Nc2ccc(C)c(N=Nc3cc(C)c(N)cc3N)c2)c(N)cc1N,52.1*,5.8,52.6*,16.5*,30.7,33.4*,51.1*
Cc1nnc(N/N=C/c2c(Cl)cccc2Cl)n1N,-13.9,4.3,3.2,18.8*,14.9,-6.7,-10.8
CCOC(=O)N1CCN(C(=O)COc2ccc(S(=O)(=O)Nc3ccc(OCC)cc3)cc2)CC1,8.3,8.4,-4.6,-2.3,5.3,.,.
CCOC(=O)C(CCCCP(=O)(c1ccccc1)c1ccccc1)(NC(C)=O)C(=O)OCC,-7.5,0.4,-3.8,6.1,0.4,.,.
COC(=O)c1ccc(NC(=O)c2ccc3nsnc3c2)cc1,-1.2,9.0,1.7,68.5*,1.3,-14.6,-27.3
O=c1c2ccccc2cnn1CCOc1ccccc1,91.5*,92.9*,91.6*,68.3*,8.3,.,.
OCCN=Cc1c(O)[nH]c2ccccc12,-8.5,14.8,-0.6,-2.3,15.2,.,.
COc1ccc(NC(=O)/C(C#N)=C\c2ccc(-c3cccc(C(=O)O)c3C)o2)cc1,7.8,-6.0,13.8,31.8*,13.6,28.1*,5.8
CC(C)n1cc(CN2CCCC(C(=O)Nc3cccc(-c4cc5ccccc5[nH]4)c3)C2)cn1 (stereo not drawn),5.0,-5.3,-7.0,18.2*,-417.9,10.8,-6.2
CCCNC(=O)c1c(O)c2c([nH]c1=O)CCCC2,-8.6,1.0,-7.8,-4.1,7.4,.,.
CCCCC(=O)Nc1nc2ccc(C(=O)OC)cc2s1,-35.8,-12.3,-12.2,41.2*,-8.5,58.6*,-16.5
COCc1cc(C)nc(SCC(=O)Nc2ccc3c(c2)OCCO3)c1C#N,4.6,0.6,1.6,4.2,2.4,.,.
Cc1nc(N)sc1-c1csc(N(C)c2ccc(O)cc2)n1,6.0,-3.9,-9.5,27.3*,17.4,-10.5,-21.4
O=C(N/N=C/c1c(Cl)cccc1Cl)c1cccc(F)c1,-11.1,15.2,-18.7,0.1,8.7,.,.
O=C(COc1ccc(Cl)cc1)Nc1ccc(Cl)cn1,7.2,12.3,-8.7,-4.4,32.2,.,.
CC(/C=N/NC(=O)COc1ccccc1C)=N\NC(=O)COc1ccccc1C,14.7,-0.6,10.9,0.3,11.8,.,.
SMILES,SENP6 inh,SENP7 inh,SENP8 block-1,HSP90 refold inh,SENP8 block-2,HSP90 inh confirm,luciferase ctr
CCN(CC)S(=O)(=O)c1cc(NC(=O)CNc2c(C)n(C)n(-c3ccccc3)c2=O)ccc1C,-23.2,3.6,-3.7,2.0,-5.5,.,.
Cc1sc2ncnc(SCC(=O)c3ccc(O)cc3O)c2c1C,6.0,5.5,8.2,19.3*,12.4,-10.5,-11.4
O=C(NCC1CCCO1)c1ccc2c3n(nc2c1)-c1ccccc1CO3 (stereo not drawn),14.8,-3.5,10.7,.,-184.3,.,.
CCCCN=C1NN=C(c2ccc3c(c2)OCCO3)CS1,15.2,-2.5,17.5,51.6*,-10.3,42.3*,35.0*
CCc1ccc(-c2cn3nc(-c4ccccc4)cnc3n2)cc1,-10.5,-7.3,-5.4,-0.7,-404.8,.,.
COC(=O)c1ccccc1NC1=C/C(=N\S(=O)(=O)c2ccc(C(=O)O)cc2)c2ccccc2C1=O,72.5*,24.0,90.4*,77.4*,-20.1,92.1*,2.8
O=C(O)c1ccc(NC2=C(n3nnc4ccccc43)C(=O)c3ccccc3C2=O)cc1,-1.7,34.1,45.5,14.7,54.6*,.,.
C=CCN=C1NN=C(c2ccc3c(c2)OCCO3)CS1,7.0,2.8,-4.4,46.9*,-17.3,83.0*,79.0*
COc1cc(NCCCC(C)N)c2ncccc2c1 (stereo not drawn),.,.,.,23.1*,57.0*,5.0,-6.2
CN1N=C2c3ccccc3CCC2C1c1ccc(F)cc1 (stereo not drawn),29.1,11.9,35.0,6.4,-288.9,.,.
O=C(CCN1CCCCC1)Nc1cccc(Cl)c1,-4.8,2.3,-11.4,7.3,11.5,.,.
COc1cc2nn(-c3ccccc3N)nc2cc1OC,.,.,.,.,-494.5,.,.
CN(C)c1ccc(N=Cc2cccn2C)cc1,-3.0,15.1,-20.0,22.0*,13.4,9.6,-11.6
COc1ccc(-c2cc(=O)[nH][nH]2)cc1OC,13.5,4.5,-5.2,34.0*,28.5,1.1,-0.9
Cn1c(=O)c2c(n3cnnc13)-c1ccccc1CC21CCCC1,-3.1,-2.7,0.1,4.1,-19.1,.,.
O=C(c1ccc(Cl)cc1)N1CCc2ccccc21,-4.6,5.2,-20.4,18.1*,11.8,-8.8,-13.5
O=C(NC1CCCCC1)C(c1ccco1)N(C(=O)c1csnn1)c1ccccc1 (stereo not drawn),-11.6,11.8,3.3,-8.2,3.6,.,.
COc1ccc(NC(=O)Nc2ccc(OCC(=O)N3CCOCC3)cc2)cc1OC,-12.2,12.2,-1.6,-1.4,17.2,.,.
O=C(CCN1C(=O)c2ccccc2C1=O)NCc1ccccc1,-13.2,6.6,-1.5,41.0*,5.3,0.4,-7.4
CNC1=C(N(C(C)=O)c2ccc(Br)cc2)C(=O)c2ccccc2C1=O,.,.,.,63.0*,84.5*,11.9,-7.5
Cc1ccc(-c2nnc(SCC(=O)N/N=C/c3c(C)nn(-c4ccccc4)c3C)n2-c2ccc(C)cc2)cc1,5.2,8.9,-2.7,-0.2,25.7,.,.
O=C(COc1ccc(S(=O)(=O)NC2CCCCC2)cc1)NC1CCCC1,-34.7,-3.1,-3.3,3.6,5.1,.,.
CC(=O)c1sc(-c2ccc(Cl)cc2)cc1N,30.8,8.6,14.1,18.0*,-327.9,-5.8,-18.7
